For one molecule, inhibition results are on record in ChEMBL document CHEMBL1961873, “Compounds: GSK PKIS; Assays: Nanosyn kinase panel” (2012).

For assay [1], the target named is T1, Inhibitor of nuclear factor kappa-B kinase subunit epsilon (Homo sapiens) (UniProt Q14164).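 Further: reported values are averaged percent inhibition figures against human IKKε.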
T1 sequence (whole entry): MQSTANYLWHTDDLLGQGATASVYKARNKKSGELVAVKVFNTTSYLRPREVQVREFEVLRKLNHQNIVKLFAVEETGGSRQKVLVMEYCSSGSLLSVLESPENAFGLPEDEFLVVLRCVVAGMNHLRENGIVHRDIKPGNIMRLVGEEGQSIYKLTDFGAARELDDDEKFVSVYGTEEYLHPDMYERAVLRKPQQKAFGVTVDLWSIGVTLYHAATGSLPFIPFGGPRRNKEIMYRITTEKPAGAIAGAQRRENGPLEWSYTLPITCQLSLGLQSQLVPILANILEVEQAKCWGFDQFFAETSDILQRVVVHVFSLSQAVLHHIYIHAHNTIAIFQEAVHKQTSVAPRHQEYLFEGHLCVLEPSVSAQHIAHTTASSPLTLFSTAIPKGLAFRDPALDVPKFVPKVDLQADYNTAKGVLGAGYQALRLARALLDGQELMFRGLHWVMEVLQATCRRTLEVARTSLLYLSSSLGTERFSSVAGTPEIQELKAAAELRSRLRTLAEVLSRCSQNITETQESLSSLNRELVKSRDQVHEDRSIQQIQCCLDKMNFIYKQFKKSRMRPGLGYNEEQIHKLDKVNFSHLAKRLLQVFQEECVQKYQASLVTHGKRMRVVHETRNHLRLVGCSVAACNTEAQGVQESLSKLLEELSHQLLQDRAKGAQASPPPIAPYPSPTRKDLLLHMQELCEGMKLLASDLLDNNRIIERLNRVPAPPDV
The following applies: at 1 µM.

Assay [2] concerns the target T2, Serine/threonine-protein kinase Nek1 (Homo sapiens) (UniProt Q96PY6).
T2 sequence (whole entry): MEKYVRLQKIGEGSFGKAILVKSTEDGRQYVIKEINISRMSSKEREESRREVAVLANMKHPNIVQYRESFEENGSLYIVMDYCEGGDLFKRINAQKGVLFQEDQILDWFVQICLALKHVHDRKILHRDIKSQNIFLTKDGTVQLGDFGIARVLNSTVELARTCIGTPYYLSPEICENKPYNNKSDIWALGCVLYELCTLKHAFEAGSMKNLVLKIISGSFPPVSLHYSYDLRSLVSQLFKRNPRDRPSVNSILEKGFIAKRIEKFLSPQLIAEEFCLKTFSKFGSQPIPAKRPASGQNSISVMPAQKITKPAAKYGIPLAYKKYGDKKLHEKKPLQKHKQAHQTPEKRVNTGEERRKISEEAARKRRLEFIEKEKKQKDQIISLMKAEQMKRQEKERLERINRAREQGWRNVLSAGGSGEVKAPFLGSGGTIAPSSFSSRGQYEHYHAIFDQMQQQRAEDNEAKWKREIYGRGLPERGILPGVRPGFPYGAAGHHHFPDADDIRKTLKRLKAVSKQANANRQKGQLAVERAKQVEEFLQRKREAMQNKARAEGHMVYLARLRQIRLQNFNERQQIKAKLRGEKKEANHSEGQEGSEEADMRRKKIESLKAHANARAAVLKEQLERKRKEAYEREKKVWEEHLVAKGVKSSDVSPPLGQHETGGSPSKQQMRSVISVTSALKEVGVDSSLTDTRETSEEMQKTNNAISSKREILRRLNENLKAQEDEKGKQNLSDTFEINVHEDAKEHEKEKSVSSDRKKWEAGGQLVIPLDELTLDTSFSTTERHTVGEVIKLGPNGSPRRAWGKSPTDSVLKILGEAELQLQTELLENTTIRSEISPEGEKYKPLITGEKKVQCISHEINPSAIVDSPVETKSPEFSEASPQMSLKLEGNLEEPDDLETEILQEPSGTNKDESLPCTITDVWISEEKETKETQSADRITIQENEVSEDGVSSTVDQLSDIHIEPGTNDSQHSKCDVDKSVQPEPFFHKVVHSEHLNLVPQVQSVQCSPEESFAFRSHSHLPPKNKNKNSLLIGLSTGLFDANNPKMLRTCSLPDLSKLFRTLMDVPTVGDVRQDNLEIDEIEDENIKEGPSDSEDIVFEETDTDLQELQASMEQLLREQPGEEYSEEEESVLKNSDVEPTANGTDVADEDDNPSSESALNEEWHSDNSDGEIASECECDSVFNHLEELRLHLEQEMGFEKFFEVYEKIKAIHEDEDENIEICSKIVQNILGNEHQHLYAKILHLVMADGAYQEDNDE
To be noted: at 0.1 µM.

Assay [3] addresses T2, Serine/threonine-protein kinase Nek1 (Homo sapiens). The following applies: at 1 µM.
Assay [4] has as its target T3, Serine/threonine-protein kinase Nek2 (Homo sapiens) (UniProt P51955).
T3 sequence (whole entry): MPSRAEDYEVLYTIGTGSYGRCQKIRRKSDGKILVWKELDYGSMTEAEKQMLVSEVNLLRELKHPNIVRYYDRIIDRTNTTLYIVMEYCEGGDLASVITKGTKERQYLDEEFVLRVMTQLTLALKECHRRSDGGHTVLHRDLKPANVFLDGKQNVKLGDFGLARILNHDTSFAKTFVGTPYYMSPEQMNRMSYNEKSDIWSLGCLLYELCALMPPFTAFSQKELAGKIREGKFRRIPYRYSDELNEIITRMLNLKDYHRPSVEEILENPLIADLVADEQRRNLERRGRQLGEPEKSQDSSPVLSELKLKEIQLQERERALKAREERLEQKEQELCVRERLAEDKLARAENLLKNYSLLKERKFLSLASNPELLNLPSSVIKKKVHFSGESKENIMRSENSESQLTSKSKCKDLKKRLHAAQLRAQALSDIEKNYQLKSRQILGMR
The following applies: at 0.1 µM.

Assay [5] addresses T3, Serine/threonine-protein kinase Nek2 (Homo sapiens). To be noted: at 1 µM.
Assay [6] has as its target Serine/threonine-protein kinase Nek6 (Homo sapiens) (UniProt Q9HC98). To be noted: at 0.1 µM.
For assay [7] the target is unchanged. The following applies: at 1 µM.
Assay [8] deals with Serine/threonine-protein kinase Nek7 (Homo sapiens) (UniProt Q8TDX7). The following applies: at 0.1 µM.
For assay [9] the target is unchanged. To be noted: at 1 µM.
For assay [10], the target named is T4, Serine/threonine-protein kinase Nek9 (Homo sapiens) (UniProt Q8TD19).
T4 sequence (whole entry): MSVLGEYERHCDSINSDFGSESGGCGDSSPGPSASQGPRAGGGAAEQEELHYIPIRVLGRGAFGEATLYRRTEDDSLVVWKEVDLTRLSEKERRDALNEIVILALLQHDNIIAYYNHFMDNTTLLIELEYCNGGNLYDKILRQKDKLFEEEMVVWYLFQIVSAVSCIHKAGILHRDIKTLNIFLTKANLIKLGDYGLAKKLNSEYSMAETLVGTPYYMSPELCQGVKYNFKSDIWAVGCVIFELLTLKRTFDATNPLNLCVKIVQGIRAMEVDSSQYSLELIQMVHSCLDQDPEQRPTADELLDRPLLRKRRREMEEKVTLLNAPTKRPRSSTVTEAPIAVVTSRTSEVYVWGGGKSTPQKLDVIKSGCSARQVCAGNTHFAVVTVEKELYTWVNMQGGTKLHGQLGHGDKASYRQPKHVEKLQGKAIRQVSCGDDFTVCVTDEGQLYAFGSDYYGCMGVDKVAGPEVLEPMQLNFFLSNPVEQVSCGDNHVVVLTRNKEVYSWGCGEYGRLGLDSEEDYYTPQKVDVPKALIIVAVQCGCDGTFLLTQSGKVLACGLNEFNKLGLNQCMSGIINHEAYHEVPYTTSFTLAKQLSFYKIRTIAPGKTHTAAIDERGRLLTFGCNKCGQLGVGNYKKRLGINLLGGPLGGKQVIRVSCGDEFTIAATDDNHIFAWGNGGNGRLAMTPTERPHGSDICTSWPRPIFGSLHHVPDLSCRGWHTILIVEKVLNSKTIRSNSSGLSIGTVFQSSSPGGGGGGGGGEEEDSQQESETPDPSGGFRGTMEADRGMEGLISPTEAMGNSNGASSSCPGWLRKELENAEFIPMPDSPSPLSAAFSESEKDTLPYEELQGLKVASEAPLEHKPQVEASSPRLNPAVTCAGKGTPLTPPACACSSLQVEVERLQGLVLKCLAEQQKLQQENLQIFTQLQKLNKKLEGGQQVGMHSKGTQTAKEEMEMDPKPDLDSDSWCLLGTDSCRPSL
The following applies: at 0.1 µM.

In assay [11] the target is T4, Serine/threonine-protein kinase Nek9 (Homo sapiens). To be noted: at 1 µM.
In assay [12] the target is Serine/threonine-protein kinase PLK1 (Homo sapiens) (UniProt P53350). To be noted: at 0.1 µM.
Assay [13] has the same target. The following applies: at 1 µM.
Assay [14] deals with T5, Dual specificity protein kinase TTK (Homo sapiens) (UniProt P33981).
T5 sequence (whole entry): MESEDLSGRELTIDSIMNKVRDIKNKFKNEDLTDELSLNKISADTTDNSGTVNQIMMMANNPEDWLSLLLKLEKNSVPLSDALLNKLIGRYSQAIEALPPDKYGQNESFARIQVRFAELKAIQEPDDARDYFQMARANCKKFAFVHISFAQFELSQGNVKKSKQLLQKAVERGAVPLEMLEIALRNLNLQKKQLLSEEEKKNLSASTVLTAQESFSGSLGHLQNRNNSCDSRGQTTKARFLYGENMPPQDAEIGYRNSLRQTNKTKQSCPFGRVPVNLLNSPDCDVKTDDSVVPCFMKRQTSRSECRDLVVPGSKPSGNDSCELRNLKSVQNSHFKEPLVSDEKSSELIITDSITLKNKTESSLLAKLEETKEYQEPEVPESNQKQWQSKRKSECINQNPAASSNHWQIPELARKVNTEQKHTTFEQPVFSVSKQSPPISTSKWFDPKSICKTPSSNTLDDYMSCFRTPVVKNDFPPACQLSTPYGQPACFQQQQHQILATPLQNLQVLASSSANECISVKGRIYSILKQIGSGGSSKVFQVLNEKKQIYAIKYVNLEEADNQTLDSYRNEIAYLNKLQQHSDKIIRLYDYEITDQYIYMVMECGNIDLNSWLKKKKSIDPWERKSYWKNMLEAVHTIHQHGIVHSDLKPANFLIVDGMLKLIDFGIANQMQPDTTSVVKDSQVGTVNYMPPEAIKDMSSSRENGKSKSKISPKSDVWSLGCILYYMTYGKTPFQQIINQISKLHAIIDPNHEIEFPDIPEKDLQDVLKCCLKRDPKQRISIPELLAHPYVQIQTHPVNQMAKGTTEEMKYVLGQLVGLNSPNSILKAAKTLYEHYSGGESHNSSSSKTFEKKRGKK
The following applies: at 0.1 µM.

The subject of assay [15] is T6, Receptor-type tyrosine-protein kinase FLT3 (Homo sapiens), P36888 [D835Y].
T6 sequence (whole entry): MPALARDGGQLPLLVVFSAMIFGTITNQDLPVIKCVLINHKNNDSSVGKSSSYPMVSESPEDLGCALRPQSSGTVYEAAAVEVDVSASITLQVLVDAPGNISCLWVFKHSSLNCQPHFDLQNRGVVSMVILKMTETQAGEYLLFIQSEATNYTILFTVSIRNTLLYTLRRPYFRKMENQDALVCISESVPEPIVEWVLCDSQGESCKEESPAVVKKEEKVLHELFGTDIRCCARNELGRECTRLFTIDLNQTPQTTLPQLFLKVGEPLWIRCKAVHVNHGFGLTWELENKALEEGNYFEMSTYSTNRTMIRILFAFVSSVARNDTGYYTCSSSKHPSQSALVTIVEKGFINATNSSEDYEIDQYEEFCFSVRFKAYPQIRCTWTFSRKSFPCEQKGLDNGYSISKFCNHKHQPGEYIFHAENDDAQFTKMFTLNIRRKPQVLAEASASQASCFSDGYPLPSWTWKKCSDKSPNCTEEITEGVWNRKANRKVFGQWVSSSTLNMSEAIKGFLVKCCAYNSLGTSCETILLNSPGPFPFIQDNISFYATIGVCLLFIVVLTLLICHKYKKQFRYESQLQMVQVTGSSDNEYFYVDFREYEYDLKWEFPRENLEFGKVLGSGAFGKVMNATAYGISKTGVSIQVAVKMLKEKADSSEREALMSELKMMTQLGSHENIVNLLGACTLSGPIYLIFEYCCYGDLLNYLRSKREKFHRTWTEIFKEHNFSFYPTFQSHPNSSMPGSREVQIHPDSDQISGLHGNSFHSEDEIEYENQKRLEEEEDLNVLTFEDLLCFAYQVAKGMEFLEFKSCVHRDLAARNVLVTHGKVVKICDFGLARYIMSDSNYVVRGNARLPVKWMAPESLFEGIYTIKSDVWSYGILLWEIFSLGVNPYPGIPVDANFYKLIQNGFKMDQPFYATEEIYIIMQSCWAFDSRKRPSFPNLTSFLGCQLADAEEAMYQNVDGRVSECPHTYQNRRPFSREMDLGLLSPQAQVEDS
To be noted: at 1 µM.

For assay [16], the target named is Vascular endothelial growth factor receptor 3 (Homo sapiens) (UniProt P35916). The following applies: at 0.1 µM.
Assay [17] has the same target. The following applies: at 1 µM.
Assay [18] addresses Macrophage colony-stimulating factor 1 receptor (Homo sapiens) (UniProt P07333). To be noted: at 0.1 µM.
The target is the same in assay [19]. To be noted: at 1 µM.
In assay [20] the target is Tyrosine-protein kinase Fyn (Homo sapiens) (UniProt P06241). To be noted: at 0.1 µM.
Tyrosine-protein kinase Fyn (Homo sapiens), sequence (P06241 2-537 limits assumed): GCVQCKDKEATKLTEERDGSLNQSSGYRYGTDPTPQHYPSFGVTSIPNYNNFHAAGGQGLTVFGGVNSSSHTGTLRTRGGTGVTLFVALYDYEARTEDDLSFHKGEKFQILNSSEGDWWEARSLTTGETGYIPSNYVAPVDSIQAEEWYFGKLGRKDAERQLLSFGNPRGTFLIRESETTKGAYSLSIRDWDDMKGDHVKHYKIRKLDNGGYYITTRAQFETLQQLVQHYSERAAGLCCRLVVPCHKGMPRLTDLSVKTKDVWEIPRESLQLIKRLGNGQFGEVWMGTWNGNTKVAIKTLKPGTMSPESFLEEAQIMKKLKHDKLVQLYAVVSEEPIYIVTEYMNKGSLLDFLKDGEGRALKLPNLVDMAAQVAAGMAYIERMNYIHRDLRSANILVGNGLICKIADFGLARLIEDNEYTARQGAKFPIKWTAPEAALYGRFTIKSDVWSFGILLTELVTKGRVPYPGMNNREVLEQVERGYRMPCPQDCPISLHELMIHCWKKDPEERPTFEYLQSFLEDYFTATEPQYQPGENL

Vascular endothelial growth factor receptor 3 (Homo sapiens), sequence (P35916 whole entry): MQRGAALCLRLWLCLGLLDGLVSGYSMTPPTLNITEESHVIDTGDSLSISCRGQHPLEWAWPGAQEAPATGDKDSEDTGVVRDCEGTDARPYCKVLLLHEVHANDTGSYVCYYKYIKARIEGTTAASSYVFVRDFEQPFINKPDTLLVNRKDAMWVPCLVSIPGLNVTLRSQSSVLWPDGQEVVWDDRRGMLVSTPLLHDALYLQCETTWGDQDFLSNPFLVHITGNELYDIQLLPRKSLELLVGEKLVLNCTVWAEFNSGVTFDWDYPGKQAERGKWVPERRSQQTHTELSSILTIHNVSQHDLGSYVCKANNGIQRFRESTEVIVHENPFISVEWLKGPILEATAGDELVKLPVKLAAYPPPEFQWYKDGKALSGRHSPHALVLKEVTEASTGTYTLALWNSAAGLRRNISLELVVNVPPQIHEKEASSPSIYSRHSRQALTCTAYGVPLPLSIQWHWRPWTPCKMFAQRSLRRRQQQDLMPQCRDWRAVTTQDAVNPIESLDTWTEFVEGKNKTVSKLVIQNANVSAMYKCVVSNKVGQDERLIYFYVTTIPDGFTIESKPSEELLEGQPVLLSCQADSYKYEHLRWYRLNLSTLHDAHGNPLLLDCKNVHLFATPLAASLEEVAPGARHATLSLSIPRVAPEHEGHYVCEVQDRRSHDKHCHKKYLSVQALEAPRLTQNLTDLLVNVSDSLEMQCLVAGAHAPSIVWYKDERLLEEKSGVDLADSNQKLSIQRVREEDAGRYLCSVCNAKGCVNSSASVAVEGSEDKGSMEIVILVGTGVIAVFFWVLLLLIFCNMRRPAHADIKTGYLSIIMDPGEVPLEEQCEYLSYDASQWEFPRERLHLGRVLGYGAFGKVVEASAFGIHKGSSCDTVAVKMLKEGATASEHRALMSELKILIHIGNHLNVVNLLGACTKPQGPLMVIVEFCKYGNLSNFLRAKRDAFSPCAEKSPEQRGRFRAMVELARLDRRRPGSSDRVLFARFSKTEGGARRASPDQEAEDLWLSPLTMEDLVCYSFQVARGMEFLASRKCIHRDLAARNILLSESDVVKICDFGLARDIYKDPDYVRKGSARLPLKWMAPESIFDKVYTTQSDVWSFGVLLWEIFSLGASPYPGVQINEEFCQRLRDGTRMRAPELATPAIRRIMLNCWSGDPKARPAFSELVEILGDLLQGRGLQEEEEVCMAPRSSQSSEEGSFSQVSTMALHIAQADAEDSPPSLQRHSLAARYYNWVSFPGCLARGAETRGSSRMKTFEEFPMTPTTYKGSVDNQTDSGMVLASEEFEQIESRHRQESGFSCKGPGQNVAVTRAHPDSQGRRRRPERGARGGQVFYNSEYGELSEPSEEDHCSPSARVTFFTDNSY
Serine/threonine-protein kinase PLK1 (Homo sapiens), sequence (P53350 whole entry): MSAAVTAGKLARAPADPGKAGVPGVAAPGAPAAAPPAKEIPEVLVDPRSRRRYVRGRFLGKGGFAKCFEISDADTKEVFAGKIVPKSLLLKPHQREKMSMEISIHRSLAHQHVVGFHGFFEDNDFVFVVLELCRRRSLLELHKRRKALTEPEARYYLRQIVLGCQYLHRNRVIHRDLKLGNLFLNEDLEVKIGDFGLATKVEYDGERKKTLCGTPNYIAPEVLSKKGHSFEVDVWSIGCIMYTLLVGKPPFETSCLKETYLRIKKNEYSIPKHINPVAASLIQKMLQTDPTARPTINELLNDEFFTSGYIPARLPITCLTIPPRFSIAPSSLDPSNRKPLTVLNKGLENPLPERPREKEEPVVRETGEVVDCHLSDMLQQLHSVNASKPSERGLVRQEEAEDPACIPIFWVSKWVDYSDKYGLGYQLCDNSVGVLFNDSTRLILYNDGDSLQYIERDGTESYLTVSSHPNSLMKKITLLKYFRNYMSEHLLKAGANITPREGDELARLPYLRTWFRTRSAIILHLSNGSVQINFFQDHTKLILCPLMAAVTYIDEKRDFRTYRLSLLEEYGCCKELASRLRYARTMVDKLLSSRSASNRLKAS
Macrophage colony-stimulating factor 1 receptor (Homo sapiens), sequence (P07333 whole entry): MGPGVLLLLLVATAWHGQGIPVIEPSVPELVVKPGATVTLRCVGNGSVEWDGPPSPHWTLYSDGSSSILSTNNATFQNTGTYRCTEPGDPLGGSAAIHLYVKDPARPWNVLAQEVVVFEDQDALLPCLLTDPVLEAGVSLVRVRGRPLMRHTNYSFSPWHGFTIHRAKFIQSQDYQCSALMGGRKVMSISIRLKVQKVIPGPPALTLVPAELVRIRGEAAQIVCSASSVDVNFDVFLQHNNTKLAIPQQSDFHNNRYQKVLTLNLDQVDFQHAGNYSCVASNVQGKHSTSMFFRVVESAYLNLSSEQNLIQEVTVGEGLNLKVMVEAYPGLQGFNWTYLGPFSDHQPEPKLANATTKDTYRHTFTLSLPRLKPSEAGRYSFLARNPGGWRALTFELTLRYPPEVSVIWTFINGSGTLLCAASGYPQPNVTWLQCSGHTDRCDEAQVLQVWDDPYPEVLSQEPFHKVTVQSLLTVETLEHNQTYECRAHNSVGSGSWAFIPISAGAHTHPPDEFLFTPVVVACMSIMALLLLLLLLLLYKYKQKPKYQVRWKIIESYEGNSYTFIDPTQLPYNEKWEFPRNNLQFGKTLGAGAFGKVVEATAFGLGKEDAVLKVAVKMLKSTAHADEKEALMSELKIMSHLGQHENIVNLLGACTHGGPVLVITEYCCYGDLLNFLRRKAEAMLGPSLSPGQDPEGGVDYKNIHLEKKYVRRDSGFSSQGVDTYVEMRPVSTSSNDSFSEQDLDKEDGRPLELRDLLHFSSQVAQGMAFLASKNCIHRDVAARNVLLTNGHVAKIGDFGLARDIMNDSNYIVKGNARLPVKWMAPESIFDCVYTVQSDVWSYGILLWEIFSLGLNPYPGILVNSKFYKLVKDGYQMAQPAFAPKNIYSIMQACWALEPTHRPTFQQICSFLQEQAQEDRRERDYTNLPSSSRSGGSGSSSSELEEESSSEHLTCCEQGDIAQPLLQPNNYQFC
Serine/threonine-protein kinase Nek7 (Homo sapiens), sequence (Q8TDX7 whole entry, looked up): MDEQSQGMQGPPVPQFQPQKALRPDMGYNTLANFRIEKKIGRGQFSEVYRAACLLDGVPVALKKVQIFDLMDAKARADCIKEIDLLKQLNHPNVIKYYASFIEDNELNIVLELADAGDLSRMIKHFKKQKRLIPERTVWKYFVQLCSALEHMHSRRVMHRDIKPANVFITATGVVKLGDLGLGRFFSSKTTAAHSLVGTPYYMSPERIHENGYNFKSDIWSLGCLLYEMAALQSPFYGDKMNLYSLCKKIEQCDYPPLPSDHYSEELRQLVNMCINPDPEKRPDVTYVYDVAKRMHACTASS
Serine/threonine-protein kinase Nek6 (Homo sapiens), sequence (Q9HC98 whole entry): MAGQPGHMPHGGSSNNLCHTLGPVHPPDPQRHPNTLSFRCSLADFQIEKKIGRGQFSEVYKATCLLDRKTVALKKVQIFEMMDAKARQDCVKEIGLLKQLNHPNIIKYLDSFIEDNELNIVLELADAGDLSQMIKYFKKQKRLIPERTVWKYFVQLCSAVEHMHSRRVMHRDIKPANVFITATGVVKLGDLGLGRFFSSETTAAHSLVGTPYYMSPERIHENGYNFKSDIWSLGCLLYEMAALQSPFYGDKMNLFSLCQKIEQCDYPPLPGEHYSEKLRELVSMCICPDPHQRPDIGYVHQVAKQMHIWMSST

Turning to `C[C@@H](Oc1cc(-n2cnc3ccc(OC[C@@H](O)CO)cc32)sc1C(N)=O)c1ccccc1Cl`, the inhibition (commonly the relative decrease from the control value, in per cent) was -0.86% in assay [1]; 13.6% in [2]; 55% in assay [3]; 3.01% in [4]; 19.7% in assay [5]; -1.54% in assay [6]. Also, the inhibition was -3.82% in [7]; 0.63% in [8]; 0.36% in assay [9]; 62.4% in assay [10]; 91.4% in assay [11]; 92.2% in assay [12]. In addition, the inhibition in assay [13] is 93.5%; in assay [14], 1.27%; in assay [15], 8.15%; in [16] it was 3.69%; in assay [17] it was 22.8%; in assay [18] it was 0.22%. The inhibition in assay [19] turned out to be 9.24%; in [20], 0.14%.
